Screen size: about 5,500 compounds; about 2,000 (36%) were called active. Inconclusive results (about 18%) are left out. No stated cut-off is given here; in the data, active means normalized growth mostly below about 0.91 (no sharp cut-off); inconclusive means no clear call, values can overlap the other calls; inactive means mostly above about 0.92. The list shows a part of the results.
Test: chemical genetic growth profiling, strain panel (AID 1159580);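 further: tested at 20 µM; growth read once vehicle control cultures reached saturation at 30 °C; 1 = growth at the plate median or of vehicle wells; lower values mean less growth of the strain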
Conditions: growth OD

Measured: normalized growth

CC(=O)NC(C(=O)O)C(C)(C)SN=O (centres undefined)
inactive: S. cerevisiae deletion strains, locus YJR043C, strain POL32, hits give low values 0.995 | S. cerevisiae deletion strains, locus YJR075W, strain HOC1, hits give low values 1.03 | S. cerevisiae deletion strains, locus YKL009W, strain mrt4, hits give low values 0.957 | S. cerevisiae deletion strains, locus YKL068W, hits give low values 0.99 | S. cerevisiae deletion strains, locus YKL085W, strain MDH1 (second series), hits give low values 0.987 | S. cerevisiae deletion strains, locus YKL085W, strain MDH1, hits give low values 0.987 | S. cerevisiae deletion strains, locus YKL160W, strain elf1, hits give low values 0.996 | S. cerevisiae deletion strains, locus YKL190W, strain CNB1, hits give low values 1.01 | S. cerevisiae deletion strains, locus YKR001C, strain vps1, hits give low values 1 | S. cerevisiae deletion strains, locus YKR026C, strain gcn3, hits give low values 0.989 | S. cerevisiae deletion strains, locus YKR091W, strain srl3, hits give low values 0.986 | S. cerevisiae deletion strains, locus YLL001W, strain dnm1, hits give low values 1 | S. cerevisiae deletion strains, locus YLL026W, hits give low values 1 | S. cerevisiae deletion strains, locus YLL041C, strain sdh2, hits give low values 0.99 | S. cerevisiae deletion strains, locus YLR027C, strain aat2, hits give low values 1 | S. cerevisiae deletion strains, locus YLR039C, strain RIC1, hits give low values 1 | S. cerevisiae deletion strains, locus YLR058C, strain SHM2, hits give low values 1.01 | S. cerevisiae deletion strains, locus YLR102C, strain apc9, hits give low values 0.993 | S. cerevisiae deletion strains, locus YLR221C, strain rsa3, hits give low values 1 | S. cerevisiae deletion strains, locus YLR258W, strain gsy2, hits give low values 0.994 | S. cerevisiae deletion strains, locus YLR262C, strain YPT6 (second series), hits give low values 1.02 | S. cerevisiae deletion strains, locus YLR262C, strain YPT6, hits give low values 1.01 | S. cerevisiae deletion strains, locus YLR268W, strain sec22, hits give low values 1 | S. cerevisiae deletion strains, locus YLR320W, strain mms22, hits give low values 0.972 | S. cerevisiae deletion strains, locus YLR330W, strain CHS5, hits give low values 0.994 | S. cerevisiae deletion strains, locus YLR342W, strain FKS1 (second series), hits give low values 1.01 | S. cerevisiae deletion strains, locus YLR342W, strain FKS1, hits give low values 1.01 | S. cerevisiae deletion strains, locus YLR357W, strain rsc2, hits give low values 0.989 | S. cerevisiae deletion strains, locus YLR370C, strain arc18, hits give low values 0.991 | S. cerevisiae deletion strains, locus YLR371W, strain rom2, hits give low values 0.984 | S. cerevisiae deletion strains, locus YLR384C, strain iki3, hits give low values 0.974 | S. cerevisiae deletion strains, locus YLR418C, strain cdc73, hits give low values 1.06 | S. cerevisiae deletion strains, locus YML016C, strain PPZ1, hits give low values 1.01 | S. cerevisiae deletion strains, locus YML032C, strain rad52, hits give low values 0.979 | S. cerevisiae deletion strains, locus YML120C, strain ndi1, hits give low values 1 | S. cerevisiae deletion strains, locus YML124C, strain tub3, hits give low values 0.993 | S. cerevisiae deletion strains, locus YMR058W, strain fet3, hits give low values 0.993 | S. cerevisiae deletion strains, locus YMR078C, strain ctf18, hits give low values 0.982 | S. cerevisiae deletion strains, locus YMR125W, strain sto1, hits give low values 0.98 | S. cerevisiae deletion strains, locus YMR129W, hits give low values 0.993 | S. cerevisiae deletion strains, locus YMR205C, strain PFK2, hits give low values 1.01 | S. cerevisiae deletion strains, locus YMR223W, strain ubp8, hits give low values 0.995 | S. cerevisiae deletion strains, locus YMR231W, strain pep5, hits give low values 0.979 | S. cerevisiae deletion strains, locus YMR263W, strain SAP30, hits give low values 1.03 | S. cerevisiae deletion strains, locus YMR307W, strain GAS1, hits give low values 0.995 | S. cerevisiae deletion strains, locus YNL067W, strain RPL9B, hits give low values 1.02 | S. cerevisiae deletion strains, locus YNL071W, strain lat1, hits give low values 0.989 | S. cerevisiae deletion strains, locus YNL128W, strain TEP1, hits give low values 1.03 | S. cerevisiae deletion strains, locus YNL153C, strain GIM3, hits give low values 1.01 | S. cerevisiae deletion strains, locus YNL209W, strain ssb2, hits give low values 0.993 | S. cerevisiae deletion strains, locus YNL233W, strain BNI4, hits give low values 1.01 | S. cerevisiae deletion strains, locus YNL248C, strain rpa49, hits give low values 0.994 | S. cerevisiae deletion strains, locus YNL250W, strain rad50, hits give low values 0.989 | S. cerevisiae deletion strains, locus YNL271C, strain bni1, hits give low values 1 | S. cerevisiae deletion strains, locus YNL298W, strain CLA4, hits give low values 0.983 | S. cerevisiae deletion strains, locus YNL307C, strain MCK1, hits give low values 1.01 | S. cerevisiae deletion strains, locus YNL322C, strain KRE1 (second series), hits give low values 0.997 | S. cerevisiae deletion strains, locus YNL322C, strain KRE1, hits give low values 1.01 | S. cerevisiae deletion strains, locus YNR049C, strain mso1, hits give low values 0.981 | S. cerevisiae deletion strains, locus YNR052C, strain pop2, hits give low values 0.991 | S. cerevisiae deletion strains, locus YOL006C, strain TOP1, hits give low values 1.09 | S. cerevisiae deletion strains, locus YOL012C, strain htz1 0.758 | S. cerevisiae deletion strains, locus YOL147C, strain pex11, hits give low values 0.995 | S. cerevisiae deletion strains, locus YOR001W, strain rrp6, hits give low values 0.971 | S. cerevisiae deletion strains, locus YOR061W, strain CKA2, hits give low values 1.01 | S. cerevisiae deletion strains, locus YOR069W, strain VPS5, hits give low values 1 | S. cerevisiae deletion strains, locus YOR070C, strain gyp1, hits give low values 0.979 | S. cerevisiae deletion strains, locus YOR080W, strain dia2, hits give low values 0.994 | S. cerevisiae deletion strains, locus YOR083W, strain WHI5, hits give low values 1 | S. cerevisiae deletion strains, locus YOR106W, strain vam3, hits give low values 0.999 | S. cerevisiae deletion strains, locus YOR136W, strain idh2, hits give low values 0.984 | S. cerevisiae deletion strains, locus YOR144C, strain elg1, hits give low values 0.989 | S. cerevisiae deletion strains, locus YOR184W, strain ser1, hits give low values 0.978 | S. cerevisiae deletion strains, locus YOR265W, strain rbl2, hits give low values 0.991 | S. cerevisiae deletion strains, locus YOR270C, strain vph1, hits give low values 0.982 | S. cerevisiae deletion strains, locus YOR290C, strain snf2, hits give low values 0.981 | S. cerevisiae deletion strains, locus YOR316C, strain cot1, hits give low values 0.989 | S. cerevisiae deletion strains, locus YPL051W, strain arl3, hits give low values 0.987 | S. cerevisiae deletion strains, locus YPL055C, strain LGE1, hits give low values 1.04 | S. cerevisiae deletion strains, locus YPL078C, strain atp4, hits give low values 0.988 | S. cerevisiae deletion strains, locus YPL106C, strain sse1, hits give low values 0.97 | S. cerevisiae deletion strains, locus YPL240C, strain hsp82, hits give low values 0.999 | S. cerevisiae deletion strains, locus YPL241C, strain CIN2, hits give low values 1.01 | S. cerevisiae deletion strains, locus YPR119W, strain clb2, hits give low values 0.998 | S. cerevisiae deletion strains, locus YPR141C, strain kar3, hits give low values 0.995 | S. cerevisiae deletion strains, locus YPR163C, strain tif3, hits give low values 0.986 | S. cerevisiae deletion strains, locus YPR167C, strain met16, hits give low values 1 | S. cerevisiae deletion strains, strain wtn01, hits give low values 1.01 | S. cerevisiae strains, strain wild type, hits give low values 0.999
